# Experimental data reported in PubChem BioAssay (NCI).
# The panel holds about 79,000 compounds, 15% with a hit somewhere; the sample as a whole holds those more often. A number with no mark means an inactive call. Active and inactive are the calls of the source. Cut-off read from the data, not from the text of the source: active = growth inhibition above about 70%; inactive = the rest.
# Legend:
# [1] = NCI Yeast Anticancer Drug Screen. Data for the rad50 strain (AID 155);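 note: 0% = growth of vehicle-only cultures of the same strain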; settings: S. cerevisiae rad50 strain growth inhibition; at 50.0 µM; active compounds read high
# In short: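 Compounds were tested on a yeast strain with an engineered DNA damage repair alteration; the reported value is growth inhibition normalised to vehicle treatment.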
# [2] = NCI Yeast Anticancer Drug Screen. Data for the mec2-1 strain (AID 157); settings: S. cerevisiae mec2-1 strain, at 50.0 µM, active compounds read high
# In short: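 Yeast mec2-1 mutant treated with compound. Readout: growth inhibition vs vehicle controls.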
# [3] = NCI Yeast Anticancer Drug Screen. Data for the sgs1 mgt1 strain (AID 161);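 note: 0% = growth of cultures given vehicle only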; settings: S. cerevisiae sgs1 mgt1 strain, at 50.0 µM, active compounds read high
# In short: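 Mutant yeast exposed to compound; growth scored against vehicle-only wells.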
# [4] = NCI Yeast Anticancer Drug Screen. Data for the cln2 rad14 strain (AID 165);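 note: 0% = growth equal to vehicle treated cultures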; settings: S. cerevisiae cln2 rad14 strain, at 50.0 µM, active compounds read high
# In short: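 cln2 rad14 yeast strain; compound exposure; growth inhibition read vs vehicle controls.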
# [5] = NCI Yeast Anticancer Drug Screen. Data for the bub3 strain (AID 167); settings: S. cerevisiae bub3 mutant strain, at 50.0 µM, active compounds read high
# In short: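 Growth of a checkpoint-deficient yeast mutant is measured after compound exposure. Values represent inhibition relative to vehicle.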
# [6] = NCI Yeast Anticancer Drug Screen. Data for the mlh1 rad18 strain (AID 175); settings: S. cerevisiae mlh1 rad18 strain growth inhibition; at 50.0 µM; active compounds read high
# In short: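 Yeast w/ defined DNA-repair lesions; compound exposure; growth vs vehicle controls → % inhibition.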
SMILES,growth inhibition [1],growth inhibition [2],growth inhibition [3],growth inhibition [4],growth inhibition [5],growth inhibition [6]
CCOC(CN=C=S)OCC,4.25%,-3.95%,16.6%,9.05%,-3.35%,4.65%
O=[N+]([O-])c1cccc(Cc2nc3ccccc3nc2-c2ccccc2)c1,34.9%,18.2%,13.7%,4.1%,48.6%,37.7%
CCc1cccc(C(C)(C)C)c1NC(=S)NC=C(C#N)C#N,27.9%,-11.6%,36.8%,26.8%,17.6%,45.8%
O=C1c2ccccc2C(=O)C1(c1ccccn1)[N+](=O)[O-],5.55%,1.45%,-0.2%,2%,13.6%,3.95%
CCCC(CC/C(C)=N/NC(N)=O)[N+](=O)[O-] (stereo unspecified),-20.1%,-9.25%,0.05%,-9.55%,4.75%,8.5%
CSc1c(C)n([O-])c2ccccc2[n+]1=O,23.1%,26.1%,8.85%,-20.5%,26.1%,5.4%
O=C1C(=O)N(C2CCCCC2)C(=S)N1C1CCCCC1,-31.9%,-30.1%,-62.1%,-2.5%,-5.2%,12.3%
CCC[N+](CCC)=c1ccc2nc3c(C)cc(N(CC)CC)cc3sc-2c1,-60.6%,-6.45%,-20.6%,-126%,-130%,-39.2%
CC(COC(=O)c1ccc(N)cc1)NC1CCCCC1 (stereo unspecified),-8.2%,1.1%,19.6%,13.7%,-2.25%,-16.6%
CN(C)c1ccc(C=C2C(=O)OC(C)(C)OC2=O)cc1Br,1.55%,-13.8%,-4.1%,32%,-17.6%,10.7%
O=C1c2ccccc2C(=O)C1(O)c1c[nH]c2ccccc12,-1.55%,12.1%,4.25%,6.85%,-18%,23.6%
O=C(C[n+]1ccc2ccccc2c1)c1ccc(Br)cc1,-17.1%,12.3%,1.8%,-0.65%,-11.9%,28.9%
Cc1cccc(-n2c(CC#N)n[nH]c2=S)c1,21%,-21.8%,-0.4%,3.15%,5.2%,5.45%
CCOC(=O)/C(C)=C/CC1=C(O)c2ccccc2C(=O)C1=O,7.3%,23.7%,14.1%,16.2%,1.95%,16.8%
CCN(CC)c1c(C)c(-c2ccccc2)oc(=O)c1Cl,0.3%,-1.05%,3.7%,11.1%,6.85%,6.95%
COc1ccc2c(c1)OC(c1cccnc1)C(c1ccccc1)C2=O (stereo unspecified),-5.45%,-27.9%,17.9%,15.4%,16.1%,-0.05%
O=C(COc1ccc(Cl)c(Cl)c1)NCc1ccc(Cl)cc1,7.35%,13.2%,0.1%,5.3%,29.3%,49.5%
O=C(O)c1ccc(O)c(C(=O)O)c1,12%,11%,20.6%,-14.7%,-6.15%,16.8%
O=C1Nc2ccccc2/C1=N\[O-].O=C1Nc2ccccc2/C1=N\[O-].[Cu+2],-10.2%,-5.5%,-30.5%,-0.3%,-23.4%,-21.1%
O=Nc1ccc(O)c2ncccc12,7.15%,-9.45%,15.7%,-26.6%,1.5%,31%
O=Cc1[nH]c(=S)[nH]c(=O)c1Cc1cccc(Cl)c1,63.9%,35.2%,83.2% (active),56.2%,77.5% (active),83.2% (active)

SMILES,growth inhibition [1],growth inhibition [2],growth inhibition [3],growth inhibition [4],growth inhibition [5],growth inhibition [6]
O=c1oc2ccccc2c2c1cnn2-c1ccccc1,-12.7%,-4%,-7.85%,-5.9%,-21.7%,-4.45%
Cc1cc(O)c(C(c2ccc3c(c2)OCO3)c2c(O)cc(C)[nH]c2=O)c(=O)[nH]1,31.1%,17.2%,-4.35%,-1.1%,0%,-34%
CC(C)(C)c1ccc(O)c(C(c2cc(C(C)(C)C)ccc2O)c2cc(C(C)(C)C)ccc2O)c1,97.2% (active),98.7% (active),98% (active),97.6% (active),96.5% (active),96.8% (active)
O=[N+]([O-])c1ccc(Cl)c(/C=C/c2ncccn2)c1,11.4%,10.1%,7.9%,-28.1%,-1.45%,13.9%
NC(=O)CNC(=O)CN1C(=O)c2ccccc2C1=O,9.05%,-14.6%,-13.1%,8.65%,2.1%,-4.2%
CC#CC(O)(C(=O)OC1CCCN(C)C1)C1=CC=CCC1 (stereo unspecified),11.7%,8.25%,13.2%,5%,-1.75%,27.4%
CCOC(=O)C(C(=O)CC)=P(c1ccccc1)(c1ccccc1)c1ccccc1,3.35%,17.4%,-20.1%,-9.4%,-9.9%,23.2%
O=C1Cc2c([nH]c3c(Cl)cccc23)-c2ccccc2N1,-4.65%,14.6%,-19.2%,21.8%,4.5%,-23.4%
CC1=CC(=O)C(C(C)C)=CC1=O,-9.55%,7.25%,-4.25%,22.6%,4.7%,0.5%
O=C(O)C(=O)C(c1ccccc1)c1ccccc1,-0.4%,6.9%,-21.1%,-29.1%,-22.9%,-5.3%
CC(C)=C1C2CCC1[C@H](COS(C)(=O)=O)[C@@H]2COS(C)(=O)=O,-6.7%,6.5%,4.45%,16.9%,11.1%,-11.2%
CCCCCCCC[N+](C)(C)CC#CC[N+](C)(C)CCCCCCCC,46.2%,-14.3%,13.9%,-1.65%,11.1%,44.1%
COC(=O)C12OCC34C(CC5C(C)CC(=O)C(O)C5(C)C3C(O)C1O)OC(=O)C(OC(C)=O)C24 (stereo unspecified),31.2%,44.4%,11.6%,36%,24.2%,31.6%
NC(=O)N/N=C/c1ccc2oc3ccccc3c2c1,40.2%,19.1%,18.4%,16.5%,18.4%,44.5%
CC(=O)Nc1ccc(F)c(N)c1,-3.2%,-13.2%,8.7%,-11.9%,-9.1%,15.1%
COC1OC(COC(c2ccccc2)(c2ccccc2)c2ccccc2)C2OC12 (stereo unspecified),44.1%,5.15%,22.6%,11%,1.3%,19.7%
CC(C)=CCc1c(C)cc2cc3c(c(O)c2c1O)C(O)=CC(=O)C3(CC=C(C)C)C/C=C(\C)CO (stereo unspecified),54.6%,37%,52.5%,47.2%,48.9%,46.1%
CCCCN1C(=O)CC2[C@@H]3CCc4cc(OC)ccc4C3CC[C@]2(C)C1=O (stereo partly specified),9.05%,11.6%,16.1%,26.6%,13.8%,14.4%
CC1(C)C(=NNC(=O)C[N+](C)(C)C)C(C)(C)C1=NNC(=O)C[N+](C)(C)C,-0.4%,-11.9%,-32.9%,-46.4%,-0.15%,-13.5%
CC1(C)CC(=O)C(C)(CCc2ccccc2)C(=O)C1,-2.8%,8.9%,13.7%,-44.6%,-11.4%,-6.65%
